PubChem BioAssay
Results with a measured potency or affinity are listed apart. Activity calls are given as the source filed them.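 Rule for the calls: active = a dose-response fit showing signal loss, with half-maximal concentration no higher than twice the top tested dose; inconclusive = flat fit between 30% and 70% signal loss, or poor fit; inactive = the rest.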

Assay: viability loss in HepG2 hepatoma cells – cell-based, cherry-picks, set 2, cytotoxicity control, dose response (AID 687002)
Settings: ATP luminescence (CellTiter-Glo), 48 h; series mostly up to 26 µM

| SMILES | outcome |
| --- | --- |
| Cc1cc(C)c(NC(=O)C2CCCN2CCC(C)C)c(C)c1 (stereo not given) | inactive |
| S=C(NCc1ccccc1)NCC1COc2ccccc2O1 (stereo not given) | inactive |
| COC(=O)C1=C(C)N(CC(C)C)C(=S)NC1c1ccc(Cl)cc1 (stereo not given) | inactive |
| O=C(NC(=S)Nc1ccccc1N1CCCC1)c1ccc([N+](=O)[O-])cc1 | inactive |
| COC(=O)C1=C(C)N(Cc2ccccc2)C(=S)N[C@H]1c1cccc(F)c1 | inactive |
| COc1cccc(NC(=S)N2CCC(Cc3ccccc3)CC2)c1 | inactive |
| S=C(Nc1ccccc1Oc1ccccc1)Nc1cccc(Cl)c1Cl | inactive |
| COC(=O)C1=C(C)N(CC(C)C)C(=S)NC1c1ccc(F)cc1 (stereo not given) | inactive |
| O=C(NC(=S)Nc1ccccc1N1CCOCC1)c1cccc([N+](=O)[O-])c1 | inactive |
| CCc1ccc(C(=O)NC(=S)NCc2cccnc2)cc1 | inactive |
| CC=Cc1ccc2n(c1=O)C[C@@H]1[C@@H](CO)[C@H](C(=O)N3CCc4ccccc4C3)N(C(=O)C3CC3)[C@H]21 (mixture of isomers) | inactive |
| COCC(=O)Nc1ccc2c(c1)C(=O)N(C)C[C@H](OC)[C@@H](C)CN(C(=O)c1ccccc1)[C@@H](C)CO2 | inactive |
| Cc1ccc2nc(C)c3c(c2c1)OC(C(C)(Cl)Br)C3 (stereo not given) | inactive |
| COC(=O)C1=C(C)N(Cc2ccc(Cl)cc2)C(=S)NC1c1cccc(F)c1 (stereo not given) | inactive |
| CCc1ccc(C(C)NC(=S)NCc2ccc(F)cc2)cc1 (stereo not given) | inactive |
| COc1ccc(CNC(=S)NCc2ccc(OC)cc2)cc1 | inactive |
| COC(=O)C1=C(C)N(Cc2ccc(Cl)cc2)C(=S)NC1c1ccccc1 (stereo not given) | inactive |
| COC(=O)C1=C(C)N(Cc2ccc(Cl)cc2)C(=S)NC1c1cccc(Cl)c1 (stereo not given) | inactive |
| COC(=O)C1=C(C)N(Cc2ccccc2)C(=S)N[C@H]1c1cccc(C(F)(F)F)c1 | inactive |
| S=C(Nc1ccccc1)Nc1cc(Cl)ccc1Oc1ccccc1 | inactive |

| SMILES | outcome |
| --- | --- |
| C[C@@H]1CN([C@H](C)CO)C(=O)c2cc(C3=CCCCC3)cnc2O[C@H]1CN(C)C(=O)Cc1cccnc1 | inactive |
| CCOC(=O)NC(=S)Nc1ccc(C(C)(C)C)cc1 | inactive |
| CC(C)c1ccccc1NC(=S)NN(Cc1ccccc1)c1ccccc1 | inactive |
| Cc1cc(C(=O)NC(=S)Nc2ccccc2N2CCOCC2)ccc1[N+](=O)[O-] | inactive |
| COC(=O)C1=C(C)N(Cc2ccc(F)cc2)C(=S)NC1c1cccc(Cl)c1 (stereo not given) | inactive |
| Cc1ccc(C(=O)NC(=S)Nc2ccc(N3CCOCC3)cc2)cc1 | inactive |
| COC(=O)C1=C(C)N(Cc2ccc(F)cc2)C(=S)NC1c1ccc(Cl)cc1 (stereo not given) | inactive |
| O=C(COC(=O)CCC1CCCC1)Nc1nc2c(F)c(F)c(F)cc2s1 | inactive |
| Cc1ccc(OCCn2c(=S)[nH]c3ccccc32)c(C(C)C)c1 | inactive |
| COC(=O)C1=C(C)N(Cc2ccc(F)cc2)C(=S)NC1c1cccc(F)c1 (stereo not given) | inactive |
| CCOc1ccc(CNC(=S)NCc2ccc(OCC)cc2)cc1 | inactive |
| COC(=O)C1=C(C)N(Cc2ccc(Br)cc2)C(=S)NC1c1ccccc1 (stereo not given) | inactive |
| COC(=O)C1=C(C)N(Cc2ccc(Cl)cc2)C(=S)NC1c1ccc(OC)cc1 (stereo not given) | inactive |
| Cc1cccc2sc(N3CCN(C(=O)c4cccs4)CC3)nc12 | inactive |
| NC(=S)N/N=C/c1ccc(-c2cc(Cl)ccc2Cl)o1 | inactive |
| O=C(NC(=S)Nc1ccc(Br)cc1)C1CCC1 | inactive |
| COC(=O)C1=C(C)N(Cc2ccc(F)cc2)C(=S)NC1c1ccc(F)cc1 (stereo not given) | inactive |
| COC(=O)C1=C(C)N(Cc2ccc(Cl)cc2)C(=S)NC1c1ccc(Br)cc1 (stereo not given) | inactive |
| COC(=O)C1=C(C)N(Cc2ccccc2)C(=S)NC1c1ccc(Br)cc1 (stereo not given) | inactive |
| COc1ccc(C(=O)NC(=S)Nc2ccccc2N2CCOCC2)cc1[N+](=O)[O-] | inactive |
